MARV entry inh: inhibitors of Marburg virus binding or entry into cells. Marburg virus pseudotype entry/binding inhibition, cell-based. actives 6.5% (n = 18,000). Potency, µM (highest dose often 49.2 µM), without a hit: at the highest dose activity change, negative = inhibition, hits mostly inhibitors
Lassa entry: inhibitors of Lassa virus binding or entry into cells. Potency, µM (top dose mostly 49.2 µM), for inactives: at the highest dose activity change, negative = inhibition, hits mostly inhibitors. Lassa virus pseudotyped entry inhibition, cell-based qHTS. actives 4.1% (n = 18,000)
Active calls of the source: *; ? = inconclusive; . = not tested or not shown; ! = not active in a repeat; [ ] = another dose, or the depositor's remark. Only some compounds are listed: those with a hit (about 7.1% of all), similar ones and a draw of the others. The call rests on the fitted dose curve; tested in HEK293 cells. On the % scale 0 is the no-effect control and ±100 the full control effect; potency means the concentration at half of the fitted maximal effect.

SMILES	MARV entry inh	Lassa entry
O=C(CO)[C@@H](O)[C@H](O)[C@@H](O)C(=O)O	18%	-15%
Nc1ccccc1C(=O)C=Cc1ccccc1	11%[8.59 µM]	13%[8.59 µM]
CC(O)[C@@H]1NC(=O)[C@H](CCCCN)NC(=O)[C@@H](Cc2c[nH]c3ccccc23)NC(=O)[C@H](Cc2ccccc2)NC(=O)[C@@H](NC(=O)[C@H](N)Cc2ccccc2)CSSC[C@@H](C(=O)N[C@H](CO)[C@@H](C)O)NC1=O (some centres undefined)	9%	-11%
C[C@H]1C[C@H](C)C(=O)[C@@H]([C@H](O)CC2CC(=O)NC(=O)C2)C1	?	3.2µM*
c1ccc2c(c1)Sc1ccccc1N2CC1CN2CCC1CC2 (centres undefined)	13µM*	?
Cc1[nH]c(/C=C2/C(=O)Nc3ccc(S(=O)(=O)Cc4c(Cl)cccc4Cl)cc32)c(C)c1C(=O)N1CCCC1CN1CCCC1 (centres undefined)	14µM*	-4%
Oc1cc(O)c2c(c1)O[C@H](c1ccc(O)c(O)c1)[C@@H](O)C2	9%	-8%
O=c1cc(-c2ccccc2Cl)oc2c(NS(=O)(=O)c3cc(Cl)cc(Cl)c3O)ccc(O)c12	?	10µM*
Cc1nc(-c2ccc(OCC(C)C)c(C#N)c2)sc1C(=O)O	?	7.9µM*
CCN(CC)CCNC(=O)c1cnn(-c2nccc(-c3cc4ccccc4o3)n2)c1C	13µM*	?
CC(C)=CCCC(C)C1CC[C@@]2(C)C3=C(CC[C@@]12C)C1(C)CCC(O)C(C)(C)C1CC3 (some centres undefined)	8%	?
COC(=O)C1=C(C)NC(C)=C(C(=O)O[C@@H]2CCCN(Cc3ccccc3)C2)[C@@H]1c1cccc([N+](=O)[O-])c1	14µM*	?
COc1ccc(CN2CCCC(n3cc(C(=O)N4CCCCC4)nn3)C2)c(OC)c1OC (centres undefined)	10%	-3%
O=C(O)c1cc(O)c2c(c1)[O][Bi][O]2	4%	5%
O=C(c1cccc(F)c1)N(Cc1cc2cc3c(cc2nc1N1CCOCC1)CCC3)CC1CCCO1 (centres undefined)	?	0%
CC(C)CNC(=O)c1cn(C2CCN(Cc3nc4ccccc4s3)CC2)nn1	2.8µM*	-5%
[O-][n+]1cccc(CO)c1	20%	0%
CC#CCN1C(=O)NC(c2ccccc2)C(C#N)=C1C (centres undefined)	23%[8.59 µM]	-18%[8.59 µM]
CCN1C(=S)NC(c2ccccc2)C(C(=O)OC)=C1C (centres undefined)	-2%[8.59 µM]	6%[8.59 µM]
C=CC(C)(C)c1[nH]c2ccccc2c1C1=C(O)C(=O)C(c2c[nH]c3c(CC=C(C)C)cccc23)=C(O)C1=O	-7%	14µM*
Cc1ccc(C(=O)OC[C@H]2O[C@H](Cl)C[C@H]2OC(=O)c2ccc(C)cc2)cc1	1%[8.59 µM]	-6%[8.59 µM]
COCC1=C2c3ccccc3[C@H](C[N+](=O)[O-])C(C(=O)OC)(C(=O)OC)C[C@@H]2n2c(=O)n(-c3ccccc3)c(=O)n2C1	-15%	7.1µM*!
COc1ccc(-c2cc(C(=O)N3CCc4c(cnc(C)c4CNC(=O)c4ccsc4)C3)[nH]n2)cc1	-26%	4%
C=CCN1c2ccccc2[C@]23CCC(=O)N(CCCOC(C)C)C2=NC(C(=O)OC)=C(C(=O)OC)[C@H]13	-10%[8.59 µM]	-1%[8.59 µM]
CCN(CC)CCOCCOC(=O)C(CC)(CC)c1ccccc1	22µM*	?
SMILES	MARV entry inh	Lassa entry
CC(C)[C@@]1(NC(=O)[C@@H]2C[C@H]3c4cccc5[nH]cc(c45)C[C@@H]3N(C)C2)O[C@@]2(O)[C@H]3CCCN3C(=O)[C@H](Cc3ccccc3)N2C1=O	22µM*!	-17%
CC(=O)OC1CC(OC(C)=O)[C@]2(C)C(CC(OC(C)=O)[C@]3(C)C2CC[C@@]2(C)C(c4ccoc4)C[C@H]4O[C@]432)C1(C)C (some centres undefined)	-22%	-2%
CN1CCc2cc3c(cc2[C@@H]1[C@@H]1C(=O)Oc2c1ccc1c2OCO1)OCO3	4%	-4%
CC[C@@]1(O)C[C@H](O[C@H]2C[C@H](N(C)C)[C@H](O[C@H]3C[C@H](O)[C@H](O[C@H]4CCC(=O)[C@H](C)O4)[C@H](C)O3)[C@H](C)O2)c2c(cc3c(c2O)C(=O)c2c(O)cccc2C3=O)[C@H]1C(=O)OC	?	8.9µM*
CC(CCN1CCCCc2nc(C)c(C)cc21)=NO[C@H](C)CN1CCCc2nc(C)c(C)cc21	?	-12%[8.59 µM]
CC(C)NCC(O)c1ccc(O)c(O)c1 (centres undefined)	-16%	5%
COc1ccc(-c2oc3ncnc(N)c3c2-c2ccc(NC(=O)Nc3cc(C(F)(F)F)ccc3F)cc2)cc1	13µM*	.
C#C[C@]1(OC(C)=O)CC[C@H]2[C@@H]3CCC4=C/C(=N/O)CC[C@@H]4[C@H]3CC[C@@]21CC	-15%	28µM*
O=C1CCCC=C1[C@@H](O)CCOC(c1ccccc1)(c1ccccc1)c1ccccc1	-6%	-13%
CN(C)CCC(c1ccccc1)c1ccccn1 (centres undefined)	?	-12%
COc1cc(=O)n2c(c1C(=O)N(C)Cc1nccs1)CCN(Cc1cc(C)cc(C)c1)CC2	-5%	-2%
Cc1cc(C(=O)Nc2ccccc2-c2nc(CNC(=O)c3cc4ccccc4cn3)c(C)o2)c(C)o1	4%	-4%
ClC1=C(Cl)C(Cl)(C2(Cl)C(Cl)=C(Cl)C(Cl)=C2Cl)C(Cl)=C1Cl	3.2µM*	?
Nc1ccnc2c1ncn2[C@@H]1O[C@H](CO)[C@@H](O)[C@H]1O	-19%	6%
COC(=O)C1CCCCN1Cc1ccc2c(c1)CN(C1CCSCC1)CCO2 (centres undefined)	-25%	-18%
O=C(O)C(O)C(O)(Cc1ccc(O)cc1)C(=O)O (centres undefined)	-13%	3%
COCOc1c2c(c(OCOC)c3c(OCOC)cccc13)C(=NNS(=O)(=O)c1ccc(C)cc1)C1=C2CCCC1	?	-22%[8.59 µM]
CCN(CC)CCOC(=O)c1ccc(N)cc1Cl	7%	0%
C=CCC(O)c1ccccc1 (centres undefined)	-8%	5%
COc1ccc(C(=O)N(Cc2cc3cccc(C)c3nc2N(C)C)CC2CCCO2)cc1 (centres undefined)	-15%	-11%
CC(C)C(=O)N[C@H]1CCCN1C(=O)C=Cc1ccccc1	-22%[8.59 µM]	13%[8.59 µM]
CC(C)[C@@H](CC(=O)N[C@@H]1CCCC[C@H]1C(=O)N[C@H](CC(=O)N[C@@H](CCC(=O)O)CC(=O)O)Cc1c[nH]c2ccccc12)NC(=O)C[C@H](CO)NC(=O)[C@@H]1CCCC[C@H]1N	8%	-6%
COCC=CC1=CC2=CC(=O)C(C)(OC(=O)c3cnc4ccccc4n3)C(=O)C2=CN1CCCCO (centres undefined)	46%[8.59 µM]	6%[8.59 µM]
COC1C(O)C(OC2CC[C@]3(C=O)C4C(OC(C)=O)C[C@@]5(C)C(C6=CC(=O)OC6)CC[C@]5(O)C4CC[C@]3(O)C2)OC(C)C1OC(C)=O (some centres undefined)	-13%	0%
CC(C)=CCN1C(=O)[C@@]2(CC(C)=CC[C@@H](COc3ccccc3)O2)c2ccccc21	3%[8.59 µM]	-17%[8.59 µM]
SMILES	MARV entry inh	Lassa entry
CCN(CC)CCO[C@H]1CC[C@@]2(C)C(=CC[C@@H]3[C@@H]2CC[C@]2(C)C(=O)CC[C@@H]32)C1	-7%	9%
COC(=O)[C@H](C)N1CC=CCOc2c(Cl)cc(Cl)cc2[S+]1(=O)[O-]	-18%	-20%
CC(=O)C1CCC2C3CCC4CC(O)CCC4(C)C3CC(O)C12C (centres undefined)	0%	17%
Cc1ccc2nc(SCC(=O)N3CCC4(CC3)CC4C(=O)Nc3ccc(F)c(F)c3)[nH]c2c1 (centres undefined)	-23%	-4%
COC(=O)C1=C(C)NC(C)=C(C(=O)OCC(C)=O)C1c1ccccc1[N+](=O)[O-] (centres undefined)	13%	?
Cc1ccc(-c2ccc(C(=O)NCc3ccc(Cl)cc3)o2)c2ccccc12	-9%	?
C[C@@H]1O[C@@H](O[C@H]2CC[C@]3(C=O)C4CC[C@]5(C)[C@@H](C6=CC(=O)OC6)CC[C@]5(O)[C@@H]4CC[C@]3(O)C2)[C@H](O)[C@H](O)[C@H]1O (some centres undefined)	0.1µM*	0.11µM*

Screening results deposited in PubChem by National Center for Advancing Translational Sciences (NCATS).
